Hit rate of the full screen: of about 5,500 compounds, about 2,000 (36%) were called active. Another 18% or so got no clear call; they are omitted. Cut-off read from the data, not from the text of the source: active = normalized growth mostly below about 0.91 (no sharp cut-off); inconclusive = no clear call, values can overlap the other calls; inactive = mostly above about 0.92. This is one part of the list.
Experiment: chemical genetic growth profiling, strain panel (AID 1159580);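 note: tested at 20 µM; growth read once vehicle control cultures reached saturation at 30 °C; 1 = growth at the plate median or of vehicle wells; lower values mean less growth of the strain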
Settings: growth OD

Measured: normalized growth

Cc1ccc(C(C)C)cc2c(C)ccc1-2
inactive: S. cerevisiae deletion strains, locus YJR043C, strain POL32, hits give low values 0.977 | S. cerevisiae deletion strains, locus YJR066W, strain TOR1, hits give low values 0.925 | S. cerevisiae deletion strains, locus YKL009W, strain mrt4, hits give low values 1.04 | S. cerevisiae deletion strains, locus YKL068W, hits give low values 1 | S. cerevisiae deletion strains, locus YKL085W, strain MDH1 (second series), hits give low values 1 | S. cerevisiae deletion strains, locus YKL085W, strain MDH1, hits give low values 1 | S. cerevisiae deletion strains, locus YKL160W, strain elf1, hits give low values 0.989 | S. cerevisiae deletion strains, locus YKL190W, strain CNB1, hits give low values 0.986 | S. cerevisiae deletion strains, locus YKR001C, strain vps1, hits give low values 1 | S. cerevisiae deletion strains, locus YKR026C, strain gcn3, hits give low values 1 | S. cerevisiae deletion strains, locus YKR091W, strain srl3, hits give low values 1 | S. cerevisiae deletion strains, locus YLL001W, strain dnm1, hits give low values 0.976 | S. cerevisiae deletion strains, locus YLL026W, hits give low values 0.998 | S. cerevisiae deletion strains, locus YLL041C, strain sdh2, hits give low values 1.01 | S. cerevisiae deletion strains, locus YLR027C, strain aat2, hits give low values 0.991 | S. cerevisiae deletion strains, locus YLR039C, strain RIC1, hits give low values 0.92 | S. cerevisiae deletion strains, locus YLR058C, strain SHM2, hits give low values 1 | S. cerevisiae deletion strains, locus YLR102C, strain apc9, hits give low values 1.02 | S. cerevisiae deletion strains, locus YLR113W, strain HOG1, hits give low values 1.03 | S. cerevisiae deletion strains, locus YLR221C, strain rsa3, hits give low values 1.02 | S. cerevisiae deletion strains, locus YLR258W, strain gsy2, hits give low values 0.999 | S. cerevisiae deletion strains, locus YLR262C, strain YPT6 (second series), hits give low values 1.01 | S. cerevisiae deletion strains, locus YLR262C, strain YPT6, hits give low values 0.909 | S. cerevisiae deletion strains, locus YLR268W, strain sec22, hits give low values 1.01 | S. cerevisiae deletion strains, locus YLR320W, strain mms22, hits give low values 1.01 | S. cerevisiae deletion strains, locus YLR330W, strain CHS5, hits give low values 1 | S. cerevisiae deletion strains, locus YLR342W, strain FKS1 (second series), hits give low values 0.944 | S. cerevisiae deletion strains, locus YLR342W, strain FKS1, hits give low values 1.03 | S. cerevisiae deletion strains, locus YLR357W, strain rsc2, hits give low values 0.982 | S. cerevisiae deletion strains, locus YLR370C, strain arc18, hits give low values 0.995 | S. cerevisiae deletion strains, locus YLR371W, strain rom2, hits give low values 1 | S. cerevisiae deletion strains, locus YLR384C, strain iki3, hits give low values 0.997 | S. cerevisiae deletion strains, locus YLR418C, strain cdc73, hits give low values 0.962 | S. cerevisiae deletion strains, locus YML016C, strain PPZ1, hits give low values 1 | S. cerevisiae deletion strains, locus YML032C, strain rad52, hits give low values 1.03 | S. cerevisiae deletion strains, locus YML120C, strain ndi1, hits give low values 1 | S. cerevisiae deletion strains, locus YML124C, strain tub3, hits give low values 1.02 | S. cerevisiae deletion strains, locus YMR058W, strain fet3, hits give low values 1.01 | S. cerevisiae deletion strains, locus YMR078C, strain ctf18, hits give low values 1.02 | S. cerevisiae deletion strains, locus YMR125W, strain sto1, hits give low values 1 | S. cerevisiae deletion strains, locus YMR129W, hits give low values 1.01 | S. cerevisiae deletion strains, locus YMR205C, strain PFK2, hits give low values 0.981 | S. cerevisiae deletion strains, locus YMR223W, strain ubp8, hits give low values 1.02 | S. cerevisiae deletion strains, locus YMR231W, strain pep5, hits give low values 0.978 | S. cerevisiae deletion strains, locus YMR263W, strain SAP30, hits give low values 0.993 | S. cerevisiae deletion strains, locus YMR307W, strain GAS1, hits give low values 0.914 | S. cerevisiae deletion strains, locus YNL067W, strain RPL9B, hits give low values 0.993 | S. cerevisiae deletion strains, locus YNL071W, strain lat1, hits give low values 0.991 | S. cerevisiae deletion strains, locus YNL183C, strain NPR1, hits give low values 0.981 | S. cerevisiae deletion strains, locus YNL209W, strain ssb2, hits give low values 1.01 | S. cerevisiae deletion strains, locus YNL233W, strain BNI4, hits give low values 0.989 | S. cerevisiae deletion strains, locus YNL248C, strain rpa49, hits give low values 1.02 | S. cerevisiae deletion strains, locus YNL250W, strain rad50, hits give low values 1.05 | S. cerevisiae deletion strains, locus YNL271C, strain bni1, hits give low values 1.03 | S. cerevisiae deletion strains, locus YNL298W, strain CLA4, hits give low values 1.02 | S. cerevisiae deletion strains, locus YNL307C, strain MCK1, hits give low values 0.995 | S. cerevisiae deletion strains, locus YNL322C, strain KRE1 (second series), hits give low values 0.994 | S. cerevisiae deletion strains, locus YNR049C, strain mso1, hits give low values 1 | S. cerevisiae deletion strains, locus YNR052C, strain pop2, hits give low values 1.02 | S. cerevisiae deletion strains, locus YOL006C, strain TOP1, hits give low values 1.02 | S. cerevisiae deletion strains, locus YOL012C, strain htz1 0.644 | S. cerevisiae deletion strains, locus YOL147C, strain pex11, hits give low values 1.03 | S. cerevisiae deletion strains, locus YOR001W, strain rrp6, hits give low values 1.04 | S. cerevisiae deletion strains, locus YOR061W, strain CKA2, hits give low values 1.01 | S. cerevisiae deletion strains, locus YOR069W, strain VPS5, hits give low values 1 | S. cerevisiae deletion strains, locus YOR070C, strain gyp1, hits give low values 0.994 | S. cerevisiae deletion strains, locus YOR080W, strain dia2, hits give low values 1.01 | S. cerevisiae deletion strains, locus YOR083W, strain WHI5, hits give low values 0.987 | S. cerevisiae deletion strains, locus YOR106W, strain vam3, hits give low values 1.01 | S. cerevisiae deletion strains, locus YOR136W, strain idh2, hits give low values 1.03 | S. cerevisiae deletion strains, locus YOR144C, strain elg1, hits give low values 1.02 | S. cerevisiae deletion strains, locus YOR184W, strain ser1, hits give low values 0.991 | S. cerevisiae deletion strains, locus YOR231W, strain MKK1, hits give low values 0.984 | S. cerevisiae deletion strains, locus YOR265W, strain rbl2, hits give low values 0.992 | S. cerevisiae deletion strains, locus YOR270C, strain vph1, hits give low values 1.1 | S. cerevisiae deletion strains, locus YOR290C, strain snf2, hits give low values 0.98 | S. cerevisiae deletion strains, locus YOR316C, strain cot1, hits give low values 1.02 | S. cerevisiae deletion strains, locus YPL051W, strain arl3, hits give low values 0.984 | S. cerevisiae deletion strains, locus YPL078C, strain atp4, hits give low values 0.979 | S. cerevisiae deletion strains, locus YPL106C, strain sse1, hits give low values 0.997 | S. cerevisiae deletion strains, locus YPL240C, strain hsp82, hits give low values 0.999 | S. cerevisiae deletion strains, locus YPL241C, strain CIN2, hits give low values 1 | S. cerevisiae deletion strains, locus YPL256C, strain CLN2, hits give low values 0.98 | S. cerevisiae deletion strains, locus YPR119W, strain clb2, hits give low values 1.02 | S. cerevisiae deletion strains, locus YPR141C, strain kar3, hits give low values 1.01 | S. cerevisiae deletion strains, locus YPR163C, strain tif3, hits give low values 1.04 | S. cerevisiae deletion strains, locus YPR167C, strain met16, hits give low values 1.02 | S. cerevisiae deletion strains, strain wtn01, hits give low values 1.04 | S. cerevisiae strains, strain wild type, hits give low values 0.995

From PubChem BioAssay AID1159580 (chemical genetic matrix, 2015)
